The results in this text go back to PubChem BioAssay (NCI).

This is part of a sample that, as a whole, favours compounds with a hit. Of some 83,000 tested, about 20% had one in any assay.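 Percent growth is the endpoint: 0 to 100 indicates growth inhibition (40 means 60% inhibition), 0 means no net growth, and negative values indicate cell death.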 Activity calls are given as the source filed them. How the source made its calls: active means growth percent below 10; inactive means the rest.

Among the test systems are HCT-15 colon; HT29 colon; SNB-75 CNS; SNB-19 CNS; PC-3 prostate; SK-MEL-5 melanoma; UACC-62 melanoma; LOX IMVI melanoma; SK-MEL-28 melanoma.
Holding throughout (experiment): NCI-60 one-dose screen, 48 h (100 = growth as untreated, 0 = no growth, -100 = all killed)
What all share (settings): 10 µM unless noted

For the compound `O=S(=O)(Nc1ccc(Cl)c(F)c1)c1ccc(-c2cnc(C3CC3)o2)cc1`, the growth is 21.1% (inactive) in the assay on HCT-15 colon; -6.67% (active) in the assay with HT29 colon; -7.32% (active) with SNB-75 CNS; 44.9% (inactive) in the assay with SNB-19 CNS; 29.9% (inactive) in the assay with PC-3 prostate; 17.4% (inactive) with SK-MEL-5 melanoma. The growth in the assay with UACC-62 melanoma is 24.8% (inactive); in the assay with LOX IMVI melanoma it was 40.3% (inactive); with SK-MEL-28 melanoma, 58.5% (inactive).

Regarding `COc1ccc(-c2nc3ccc(-c4nc5ccc(N6CCN(c7ccc(F)cc7)CC6)cc5[nH]4)cc3[nH]2)cc1OC`, the growth is 44.7% (inactive) with HCT-15 colon; 44.3% (inactive) in the assay with HT29 colon; 64.3% (inactive) in the assay with SNB-75 CNS; 117% (inactive) in the assay on SNB-19 CNS; 62.7% (inactive) in the assay with PC-3 prostate; 65.6% (inactive) in the assay on SK-MEL-5 melanoma. For the same compound, the growth in the assay on UACC-62 melanoma is 60.6% (inactive); with LOX IMVI melanoma it was 37.1% (inactive); in the assay on SK-MEL-28 melanoma it was 90.6% (inactive).

Turning to `CC(=O)O[C@H]1CC[C@]2(C)[C@H]3CC=C4[C@@H]5CC(C)(C)CC[C@]5(C(=O)NCCNCCNCCN)CC[C@@]4(C)[C@]3(C)CC[C@H]2C1(C)C`, the growth with HCT-15 colon is -74.8% (active); in the assay on HT29 colon, -47.7% (active); with SNB-75 CNS, 71% (inactive); in the assay on SNB-19 CNS it was 92.6% (inactive); with PC-3 prostate, 38.9% (inactive); in the assay on SK-MEL-5 melanoma it was 90.7% (inactive). Also, the growth in the assay with UACC-62 melanoma is 93.9% (inactive); in the assay on LOX IMVI melanoma it was -98.9% (active); in the assay with SK-MEL-28 melanoma, 93.1% (inactive).

For the compound `O=C1NC(=S)NC(=O)C1CC(=O)n1c(-c2ccccc2)nc2ccccc21`, the growth was 94.3% (inactive) in the assay on HCT-15 colon; 106% (inactive) with HT29 colon; 66.5% (inactive) in the assay on SNB-75 CNS; 94.8% (inactive) in the assay on SNB-19 CNS; 97.7% (inactive) in the assay with PC-3 prostate; 98.5% (inactive) with SK-MEL-5 melanoma. The growth with UACC-62 melanoma was 94.9% (inactive); with LOX IMVI melanoma it was 88.7% (inactive); with SK-MEL-28 melanoma, 112% (inactive).

`COc1cc(/C=C/c2cc(O)c3cc(C(C)=O)c(=O)oc3c2)cc2c1O[C@]1(C)CC[C@@H](O)C(C)(C)[C@H]1C2`: the growth with HCT-15 colon is 14.4% (inactive); in the assay with HT29 colon, 60.5% (inactive); in the assay with SNB-75 CNS it was -8.02% (active); in the assay with SNB-19 CNS, 48.1% (inactive); in the assay on PC-3 prostate it was 27.4% (inactive); with SK-MEL-5 melanoma, -96.8% (active). In addition, the growth is -11.7% (active) in the assay with UACC-62 melanoma and -0.116% (active) in the assay with SK-MEL-28 melanoma.

On to `COc1cccc(-c2nc3sccn3c2-c2ccnc(NCCNS(=O)(=O)c3ccc(F)cc3)c2)c1`, for which the growth in the assay with HCT-15 colon was 17.2% (inactive); with HT29 colon, 24% (inactive); with SNB-75 CNS, 22.9% (inactive); with SNB-19 CNS it was 50.5% (inactive); with PC-3 prostate it was 16.3% (inactive); with SK-MEL-5 melanoma, -53.1% (active). For the same compound, the growth is -9.01% (active) with UACC-62 melanoma, 25.1% (inactive) with LOX IMVI melanoma and 45.2% (inactive) with SK-MEL-28 melanoma.

`C=C(C)[C@@H]1CC[C@]2(C(=O)OC)CC[C@]3(C)[C@H](CC[C@@H]4[C@@]5(C)C/C(=C/c6ccc(OC)cc6)C(=O)C(C)(C)[C@@H]5CC[C@]43C)[C@@H]12`: the growth in the assay on HCT-15 colon is 59.6% (inactive); in the assay with HT29 colon, 32.1% (inactive); with SNB-75 CNS it was 75.7% (inactive); with SNB-19 CNS, 108% (inactive); with PC-3 prostate it was 84.9% (inactive); in the assay with SK-MEL-5 melanoma, 95.8% (inactive). In addition, the figures for the growth in the assay with UACC-62 melanoma, in the assay on LOX IMVI melanoma and in the assay on SK-MEL-28 melanoma were 99.7% (inactive), 79.6% (inactive) and 102% (inactive), respectively.
